From the supplement of paper PMC3150612
± gives the standard deviation of the averaged measurements.

Assays:
Drosophila melanogaster [1] = test: olfactory response index (dipstick assay) (fraction of flies (RI; 1 aversion, 0.5 indifferent, 0 attraction)); higher = stronger aversion to the odorant; settings: odorant concentration: 1% v/v, male
Drosophila melanogaster [2] = test: as above; settings: odorant concentration: 1% v/v, female
[3] = genotype (tubulin-GAL4 x UAS-RNAi line; control = progenitor): A5
[4] = genotype (tubulin-GAL4 x UAS-RNAi line; control = progenitor): control
[5] = genotype (tubulin-GAL4 x UAS-RNAi line; control = progenitor): obp 18a
[6] = genotype (tubulin-GAL4 x UAS-RNAi line; control = progenitor): obp 22a
[7] = genotype (tubulin-GAL4 x UAS-RNAi line; control = progenitor): obp 28a
[8] = genotype (tubulin-GAL4 x UAS-RNAi line; control = progenitor): obp 56a
[9] = genotype (tubulin-GAL4 x UAS-RNAi line; control = progenitor): obp 56c
[10] = genotype (tubulin-GAL4 x UAS-RNAi line; control = progenitor): obp 56f
[11] = genotype (tubulin-GAL4 x UAS-RNAi line; control = progenitor): obp 57a
[12] = genotype (tubulin-GAL4 x UAS-RNAi line; control = progenitor): obp 57b
[13] = genotype (tubulin-GAL4 x UAS-RNAi line; control = progenitor): obp 58c
[14] = genotype (tubulin-GAL4 x UAS-RNAi line; control = progenitor): obp 59a
[15] = genotype (tubulin-GAL4 x UAS-RNAi line; control = progenitor): obp 83a
[16] = genotype (tubulin-GAL4 x UAS-RNAi line; control = progenitor): obp 83c
[17] = genotype (tubulin-GAL4 x UAS-RNAi line; control = progenitor): obp 93a
[18] = genotype (tubulin-GAL4 x UAS-RNAi line; control = progenitor): obp 99b
[19] = genotype (tubulin-GAL4 x UAS-RNAi line; control = progenitor): obp 56h
[20] = genotype (tubulin-GAL4 x UAS-RNAi line; control = progenitor): obp 58b

Row | SMILES | olfactory response index (Drosophila melanogaster [1]; [3]) | olfactory response index (Drosophila melanogaster [1]; [4]) | olfactory response index (Drosophila melanogaster [1]; [5]) | olfactory response index (Drosophila melanogaster [1]; [6]) | olfactory response index (Drosophila melanogaster [1]; [7]) | olfactory response index (Drosophila melanogaster [1]; [8]) | olfactory response index (Drosophila melanogaster [1]; [9]) | olfactory response index (Drosophila melanogaster [1]; [10]) | olfactory response index (Drosophila melanogaster [1]; [11]) | olfactory response index (Drosophila melanogaster [1]; [12]) | olfactory response index (Drosophila melanogaster [1]; [13]) | olfactory response index (Drosophila melanogaster [1]; [14]) | olfactory response index (Drosophila melanogaster [1]; [15]) | olfactory response index (Drosophila melanogaster [1]; [16]) | olfactory response index (Drosophila melanogaster [1]; [17]) | olfactory response index (Drosophila melanogaster [1]; [18]) | olfactory response index (Drosophila melanogaster [1]; [19]) | olfactory response index (Drosophila melanogaster [2]; [3]) | olfactory response index (Drosophila melanogaster [2]; [4]) | olfactory response index (Drosophila melanogaster [2]; [5]) | olfactory response index (Drosophila melanogaster [2]; [6]) | olfactory response index (Drosophila melanogaster [2]; [7]) | olfactory response index (Drosophila melanogaster [2]; [8]) | olfactory response index (Drosophila melanogaster [2]; [9]) | olfactory response index (Drosophila melanogaster [2]; [10]) | olfactory response index (Drosophila melanogaster [2]; [11]) | olfactory response index (Drosophila melanogaster [2]; [12]) | olfactory response index (Drosophila melanogaster [2]; [20]) | olfactory response index (Drosophila melanogaster [2]; [13]) | olfactory response index (Drosophila melanogaster [2]; [14]) | olfactory response index (Drosophila melanogaster [2]; [15]) | olfactory response index (Drosophila melanogaster [2]; [16]) | olfactory response index (Drosophila melanogaster [2]; [17]) | olfactory response index (Drosophila melanogaster [2]; [18]) | olfactory response index (Drosophila melanogaster [2]; [19])
1 | CC(C)=CCCC(C)=CC=O (mixture of isomers) [citral] | 0.266 ± 0.06 | 0.226 ± 0.041 | 0.202 ± 0.06 | 0.17 ± 0.11 | 0.387 ± 0.092 | 0.0537 ± 0.02 | 0.186 ± 0.067 | 0.452 ± 0.042 | 0.215 ± 0.046 | 0.321 ± 0.11 | 0.166 ± 0.046 | 0.517 ± 0.0054 | 0.101 ± 0.099 | 0.292 ± 0.16 | 0.285 ± 0.083 | 0.0832 ± 0.075 | 0.226 ± 0.13 | 0.595 ± 0.02 | 0.674 ± 0.046 | 0.292 ± 0.12 | 0.474 ± 0.18 | 0.552 ± 0.055 | 0.195 ± 0.075 | 0.606 ± 0.034 | 0.639 ± 0.027 | 0.636 ± 0.17 | 0.642 ± 0.097 | 0.687 ± 0.15 | 0.409 ± 0.19 | 0.68 ± 0.086 | 0.479 ± 0.091 | 0.262 ± 0.091 | 0.536 ± 0.16 | 0.317 ± 0.01 | 0.66 ± 0.13
2 | COC(=O)c1ccccc1O [methyl salicylate] | 0.331 ± 0.2 | 0.13 ± 0.099 | 0.0711 ± 0.077 | 0.179 ± 0.09 | 0.249 ± 0.1 | 0.161 ± 0.056 | 0.181 ± 0.16 | 0.173 ± 0.11 | 0.038 ± 0.036 | 0.193 ± 0.15 | 0.159 ± 0.068 | 0.368 ± 0.047 | 0.225 ± 0.13 | 0.14 ± 0.032 | 0.294 ± 0.18 | 0.108 ± 0.042 | 0.147 ± 0.04 | 0.49 ± 0.19 | 0.558 ± 0.091 | 0.114 ± 0.14 | 0.486 ± 0.086 | 0.384 ± 0.081 | 0.523 ± 0.13 | 0.27 ± 0.14 | 0.295 ± 0.068 | 0.356 ± 0.1 | 0.384 ± 0.23 | 0.287 ± 0.066 | 0.381 ± 0.22 | 0.616 ± 0.093 | 0.454 ± 0.19 | 0.654 ± 0.066 | 0.491 ± 0.02 | 0.308 ± 0.16 | 0.63 ± 0.22
3 | CCc1cnccn1 [2-ethylpyrazine] | 0.416 ± 0.069 | 0.118 ± 0.067 | 0.0666 ± 0.045 | 0.0894 ± 0.038 | 0.472 ± 0.092 | 0.194 ± 0.068 | 0.206 ± 0.11 | 0.247 ± 0.11 | 0.114 ± 0.085 | 0.0743 ± 0.059 | 0.144 ± 0.016 | 0.385 ± 0.17 | 0.221 ± 0.036 | 0.167 ± 0.082 | 0.342 ± 0.071 | 0.146 ± 0.061 | 0.319 ± 0.058 | 0.581 ± 0.074 | 0.524 ± 0.027 | 0.393 ± 0.2 | 0.435 ± 0.1 | 0.581 ± 0.0069 | 0.409 ± 0.078 | 0.497 ± 0.13 | 0.568 ± 0.16 | 0.304 ± 0.2 | 0.4 ± 0.14 | 0.256 ± 0.14 | 0.419 ± 0.22 | 0.638 ± 0.033 | 0.567 ± 0.092 | 0.522 ± 0.12 | 0.552 ± 0.076 | 0.159 ± 0.089 | 0.492 ± 0.14
4 | C=C(C)[C@@H]1CC=C(C)C(=O)C1 [(R)-carvone] | 0.627 ± 0.12 | 0.163 ± 0.067 | 0.206 ± 0.16 | 0.34 ± 0.1 | 0.499 ± 0.09 | 0.396 ± 0.16 | 0.158 ± 0.14 | 0.201 ± 0.076 | 0.207 ± 0.1 | 0.378 ± 0.18 | 0.24 ± 0.096 | 0.541 ± 0.14 | 0.422 ± 0.069 | 0.146 ± 0.12 | 0.472 ± 0.21 | 0.233 ± 0.12 | 0.306 ± 0.22 | 0.747 ± 0.074 | 0.712 ± 0.019 | 0.484 ± 0.18 | 0.5 ± 0.16 | 0.662 ± 0.12 | 0.532 ± 0.2 | 0.712 ± 0.2 | 0.616 ± 0.13 | 0.582 ± 0.15 | 0.685 ± 0.13 | 0.622 ± 0.14 | 0.684 ± 0.077 | 0.711 ± 0.059 | 0.535 ± 0.06 | 0.655 ± 0.11 | 0.708 ± 0.16 | 0.676 ± 0.022 | 0.615 ± 0.14
5 | CC(=O)c1ccccc1 [acetophenone] | 0.629 ± 0.048 | 0.394 ± 0.035 | 0.26 ± 0.13 | 0.231 ± 0.17 | 0.419 ± 0.18 | 0.275 ± 0.14 | 0.265 ± 0.077 | 0.655 ± 0.15 | 0.332 ± 0.051 | 0.318 ± 0.13 | 0.578 ± 0.18 | 0.533 ± 0.14 | 0.745 ± 0.16 | 0.066 ± 0.075 | 0.242 ± 0.12 | 0.326 ± 0.023 | 0.657 ± 0.11 | 0.747 ± 0.024 | 0.69 ± 0.11 | 0.588 ± 0.13 | 0.67 ± 0.066 | 0.656 ± 0.078 | 0.503 ± 0.066 | 0.602 ± 0.057 | 0.801 ± 0.055 | 0.668 ± 0.1 | 0.629 ± 0.053 | 0.621 ± 0.061 | 0.562 ± 0.14 | 0.717 ± 0.05 | 0.45 ± 0.15 | 0.631 ± 0.082 | 0.69 ± 0.067 | 0.376 ± 0.15 | 0.489 ± 0.037
6 | CCC/C=C/C=O [(E)-2-hexenal] | 0.565 ± 0.14 | 0.681 ± 0.13 | 0.494 ± 0.13 | 0.655 ± 0.11 | 0.672 ± 0.07 | 0.763 ± 0.079 | 0.618 ± 0.13 | 0.657 ± 0.065 | 0.555 ± 0.15 | 0.718 ± 0.037 | 0.732 ± 0.052 | 0.666 ± 0.0073 | 0.663 ± 0.1 | 0.67 ± 0.085 | 0.782 ± 0.14 | 0.29 ± 0.16 | 0.55 ± 0.12 | 0.723 ± 0.11 | 0.804 ± 0.15 | 0.724 ± 0.12 | 0.811 ± 0.14 | 0.753 ± 0.051 | 0.892 ± 0.028 | 0.768 ± 0.1 | 0.727 ± 0.076 | 0.843 ± 0.1 | 0.794 ± 0.18 | 0.703 ± 0.057 | 0.715 ± 0.11 | 0.767 ± 0.13 | 0.779 ± 0.088 | 0.837 ± 0.1 | 0.848 ± 0.054 | 0.529 ± 0.24 | 0.665 ± 0.17
7 | CC(C)=CCC/C(C)=C/CO [geraniol] | 0.228 ± 0.033 | 0.136 ± 0.091 | 0.0872 ± 0.11 | 0.0901 ± 0.081 | 0.177 ± 0.1 | 0.188 ± 0.086 | 0.174 ± 0.038 | 0.175 ± 0.023 | 0.0811 ± 0.02 | 0.0917 ± 0.055 | 0.114 ± 0.049 | 0.441 ± 0.039 | 0.159 ± 0.025 | 0.183 ± 0.099 | 0.412 ± 0.13 | 0.141 ± 0.11 | 0.197 ± 0.18 | 0.71 ± 0.16 | 0.492 ± 0.12 | 0.371 ± 0.15 | 0.367 ± 0.018 | 0.605 ± 0.03 | 0.581 ± 0.099 | 0.295 ± 0.025 | 0.468 ± 0.18 | 0.406 ± 0.12 | 0.504 ± 0.032 | 0.591 ± 0.17 | 0.19 ± 0.12 | 0.565 ± 0.091 | 0.442 ± 0.07 | 0.414 ± 0.034 | 0.593 ± 0.061 | 0.35 ± 0.23 | 0.406 ± 0.18
